Assay outcomes deposited in PubChem BioAssay by National Center for Advancing Translational Sciences (NCATS).
Many of the other results were omitted from the sample, so hits are more common in it than they were.
LmPK inh: inhibitors of Leishmania mexicana pyruvate kinase. purified LmPK, Kinase-Glo ATP luminescence, 1 h. Potency, µM (doses to about 57.5 µM), without a hit: at the highest dose activity change, negative = inhibition, hits mostly inhibitors. actives 0.37% (n = 290,000); also: potency is read from the fitted curve at half-maximal effect; % is scaled to controls: 0 for no effect and ±100 for the full control effect
Target sequence (Q27686 whole entry, looked up): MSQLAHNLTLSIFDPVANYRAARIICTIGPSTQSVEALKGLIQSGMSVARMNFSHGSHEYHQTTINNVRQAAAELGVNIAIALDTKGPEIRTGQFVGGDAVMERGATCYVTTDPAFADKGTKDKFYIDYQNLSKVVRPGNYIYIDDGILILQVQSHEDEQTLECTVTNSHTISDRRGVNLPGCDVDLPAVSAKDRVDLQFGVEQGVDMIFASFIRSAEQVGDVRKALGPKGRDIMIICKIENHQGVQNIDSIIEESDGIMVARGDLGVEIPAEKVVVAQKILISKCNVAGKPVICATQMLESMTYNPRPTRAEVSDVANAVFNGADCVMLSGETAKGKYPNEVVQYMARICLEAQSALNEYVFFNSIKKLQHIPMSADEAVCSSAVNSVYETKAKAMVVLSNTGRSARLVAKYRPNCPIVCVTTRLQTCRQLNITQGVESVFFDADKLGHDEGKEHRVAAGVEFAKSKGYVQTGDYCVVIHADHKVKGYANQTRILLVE
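ATP generated from ADP (0.1 mM) and PEP (0.5 mM) by 0.1 nM LmPK over 1 h at room temperature (pH 7.2 imidazole buffer) was detected by coupled luciferase luminescence. Values were normalized to uninhibited and no-enzyme wells.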
Shiga toxin inh: blocks Shiga toxin action in Vero cells. Vero cells, Shiga toxin protein synthesis inhibition reporter. inhibition, % at 38.7 µM. actives 9.2% (n = 290,000). AID 2315; in the data active = inhibition mostly above about 28%, no sharp cut-off; inactive = mostly below about 43%; also: 0% is about no effect
Giardia FBPA inh: blocks Giardia fructose-bisphosphate aldolase activity; AID 2451; actives 0.71% (n = 290,000); A8B2U2; Potency, µM (titrated, usually from 59.6 µM), without a hit: at the top dose activity, negative = inhibition, actives largely listed as inhibitors; purified Giardia FBPA; also: potency is read from the fitted curve at half-maximal effect; % is scaled to controls: 0 for no effect and ±100 for the full control effect; nearly all actives have a fitted effect of over 55% in size
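40 nM FBPA preincubated 10 min at RT with compound (up to 57.5 uM final), then substrate plus GAPDH/TPI/NAD/arsenate coupling and diaphorase/resazurin added. Fluorescence read after 20 min at RT, 525/598 nm.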
Sm TGR block: S. mansoni TGR enzyme inhibition. Q962Y6. purified TGR, DTNB reduction, TNB absorbance 405 nm. Potency, µM (series often up to 114 µM), for the others: top-dose activity change, negative = inhibition, usual class: inhibitors. actives 3% (n = 360,000); also: potency is read from the fitted curve at half-maximal effect; % is scaled to controls: 0 for no effect and ±100 for the full control effect; nearly all actives have a fitted effect of over 60% in size
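First, TGR (20 nM dispensed) and NADPH were mixed with compound. Second, a 15 min room-temperature incubation followed. Third, further NADPH and then DTNB were added to start the reaction. Finally, TNB absorbance was monitored kinetically.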
CHX counter: affects cycloheximide protein synthesis inhibition readout, counter-screen | cell reporter, cycloheximide protein synthesis inhibition counterscreen | max response, % | actives 12% (n = 300,000) | AID 2314; in the data active = max response mostly above about 13%, no sharp cut-off; inactive = mostly below about 14%; also: read at 38.3 µM for the half of the compounds with a filed dose; 0% is about no effect
TbPYK inhibitor: inhibitors of Trypanosoma brucei pyruvate kinase; Q57TT1; TbPYK enzyme, Kinase-Glo Plus ATP luminescence, 45 min; Potency, µM (top dose mostly 76.8 µM), for inactives: at the highest dose activity, negative = inhibition, usual class: inhibitors; actives 0.12% (n = 410,000); also: potency is read from the fitted curve at half-maximal effect; % is scaled to controls: 0 for no effect and ±100 for the full control effect; nearly all actives have a fitted effect of over 50% in size
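Luminescence from Kinase-Glo Plus, added after a 45-minute room-temperature reaction, served as the end-point read-out. The enzyme and substrate were preincubated with compound before ADP (130 uM final) initiated turnover. Concentration-effect curves came from normalized qHTS data.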
* = called active by the depositor; ? = inconclusive; / = no result shown; [ ] = dose if it differs, or a comment. Unless noted, calls follow the shape of the dose curve; as a rule, active = well fitted curve in the direction sought with a large enough effect; inconclusive = small, poorly fitted or top-dose-only effect, or another doubt; inactive = no such curve, though single readings can be large; an effect the other way counts as inactive or inconclusive.

SMILES	LmPK inh	Shiga toxin inh	Giardia FBPA inh	Sm TGR block	CHX counter	TbPYK inhibitor
Cc1nnc(SCC(=O)Nc2ccc(S(N)(=O)=O)cc2)n(N)c1=O	/	/	/	/	/	-11.5%
O=C(COc1ccccc1)Nc1ccc(Cl)cn1	0.7%	62.1*	3.6%	69.6%	61.8*	2.9%
Cc1cc(-n2c(C)cc(C(=O)CSc3ncnc4ccccc34)c2C)no1	5.8%	15.9	?	0.1%	0.9	-6.4%
Cn1cc(C[C@H](NC(=O)OC(C)(C)C)C(=O)N[C@@H](CO)Cc2ccccc2)c2ccccc21	/	/	/	/	/	-6.0%
N=c1oc2ccccc2cc1C(=O)NC1CCCCCC1	0.7%	123.0*	-15.6%	7.6%	56.5*	8.0%
N#Cc1ccc(CSc2nnc(-c3cccnc3)o2)cc1	7.1%	8.4	6.3%	10.9%	-2.0	2.3%
O=C(OCc1ccc(Cl)c(Cl)c1)c1ccc[nH]1	-2.6%	110.8*	-4.7%	-6.9%	22.5*	8.1%
CSc1ccc(CN(C)CC(=O)NC(=O)NCCC2=CCCCC2)cc1	/	/	/	-3.5%	/	-6.7%
Clc1ccc(Nc2nc(-c3ccncc3)cs2)cc1	/	/	/	/	/	-7.9%
CCN1C[C@]2(C)CC[C@H](O)[C@@]34C5C[C@@H]6[C@@H](OC)C[C@@](O)(C5[C@H]6O)[C@@H](CC23)[C@@H]14 (some centres not stated)	/	/	12.4%	/	/	/
CCN(Cc1ccccc1)C(=O)Cn1c(=O)n(-c2ccc(F)c(Cl)c2)c(=O)c2sc3ccccc3c21	/	/	/	1.3%	/	-9.0%
CNc1ncnc2c1ncn2[C@H]1CN(Cc2ccc(Cl)cc2)C[C@@H](CO)O1	/	/	/	/	/	5.2%
Cc1c(C(=O)Nc2ccccc2N2CCN(C)CC2)oc2ccc(F)cc12	/	/	/	4.5%	/	-1.6%
C[C@H]1COC(=O)[C@H](Cc2ccccc2)NC(=O)[C@@H](C)COC(=O)[C@H](Cc2ccccc2)NC1=O	/	/	1.1%[12.9 µM]	/	/	/
O=C(OC[C@H]1O[C@@H](OC(=O)c2cc(O)c(O)c(OC(=O)c3cc(O)c(O)c(O)c3)c2)[C@H](OC(=O)c2cc(O)c(O)c(OC(=O)c3cc(O)c(O)c(O)c3)c2)[C@@H](OC(=O)c2cc(O)c(O)c(OC(=O)c3cc(O)c(O)c(O)c3)c2)[C@@H]1OC(=O)c1cc(O)c(O)c(OC(=O)c2cc(O)c(O)c(O)c2)c1)c1cc(O)c(O)c(OC(=O)c2cc(O)c(O)c(O)c2)c1	/	/	/	44.7µM*	/	/
CCc1ccccc1NC(=O)c1ccc2c(c1)nnn2C1CCCC1	/	/	/	0.3%	/	0.3%
CCOc1cc(/C=N/Nc2ncnc(Cl)c2N)ccc1O	-11.6%	56.6*	?	-26.4%	35.2*	-15.8%
Cc1ccc(NC2=NCC(=O)N2Cc2cccs2)cc1C	4.8%	24.0	-16.4%	/	28.8*	27.8%
COc1ccc(-c2csc(=NCCO)n2-c2ccccc2)cc1	3.5%	70.9*	-9.8%	-1.7%	17.3*	-7.6%
Cc1ccc(NC(=O)c2cc(S(=O)(=O)N(C)C3CCCCC3)ccc2F)cc1C	/	/	/	16.5%	/	0.4%
CCOCC(=O)Nc1nc2ccc(OCC)cc2s1	?	111.9*	-1.2%	?	52.3*	-7.9%
C=CCc1cc(C=C2C(=O)N(C)C(=O)N(C)C2=O)cc(OCC)c1OCc1ccccc1	0.5%	-53.9	-12.4%	31.6µM*	-0.8	?
CCn1c(C)cc(/C=C2/NC(=O)N(c3ccccc3)C2=O)c1C	-1.7%	97.0*	-2.8%	/	42.6*	-5.7%
CCc1nc2ccccc2c(C(=O)OCC(=O)NCc2ccco2)c1C	-3.4%	-16.0	0.4%	35.5µM*	13.4	-2.5%
Cc1ccc(Nc2nc(N)nc(CC#N)n2)cc1	-2.3%	45.7*	2.1%	17.4%	35.1*	3.6%
SMILES	LmPK inh	Shiga toxin inh	Giardia FBPA inh	Sm TGR block	CHX counter	TbPYK inhibitor
Nc1cccc(-c2nc3ccccc3[nH]2)c1	?	70.8*	1.0%	-0.7%	22.1*	-6.6%
CCCCCOc1ccc(C(=O)CCC(=O)NNC(=O)c2ccncc2)cc1	/	/	/	-3.3%	/	3.8%
CCOc1ccc(NS(=O)(=O)c2ccc(C(=O)N(C)CC(=O)Nc3ccccc3Br)cc2)cc1	/	/	/	/	/	-0.6%
O=c1nc2c(-c3ccc(F)cc3Cl)n[nH]n2c2ccccc12	/	/	/	6.9%	/	1.7%
O=C(c1ccco1)[C@@H]1[C@@H]2C(=O)N(c3ccc(Br)cc3)C(=O)[C@@H]2C2c3ccccc3C=CN21 (some centres not stated)	0.1%	14.4	?	17.8µM*	13.4	-5.4%
CN1C(=O)/C(=C\c2ccc(N(C)C)cc2)OC1=S	-3.0%	1.1	3.3%	9.0%	11.6*	-19.2%
CC(=O)Nc1ccc(C(=O)OCc2ccccc2Br)cc1	-0.4%	58.5*	17.1%	-12.6%	27.1*	-6.2%
COc1cc(/C=C(\C#N)c2nc3ccccc3[nH]2)ccc1OCc1cccc(C(F)(F)F)c1	/	/	/	2.1%	/	3.9%
CCOC(=O)c1nc(NNC(C)=O)sc1C	4.5%	0.3	-4.1%	8.4%	-1.3	0.5%
O=C(Nc1ccccc1)n1ccc(-c2ccc(-n3ccnc3)cc2)n1	2.8%	40.4*	-4.8%	14.9%	42.6*	/
CCN(CC)c1ccc(/C=C2/C(=O)NC(=O)N(CC3CCCO3)C2=O)cc1 (configuration not stated)	-6.9%	-5.7	0.3%	-26.0%	2.0	-26.8%
Cn1cccc1C(=O)N1CCC2(CC1)CN(c1ccccn1)C2	/	/	-1.3%	/	/	1.3%
Cc1ccc(C2=C/C(=C/c3cccs3)C(=O)O2)cc1	-3.0%	24.8	3.1%	-5.7%	21.8*	-5.6%
O=C(c1cccs1)N1CCN(c2ccc(Cl)cc2)CC1	3.1%	19.8	4.4%	-33.1%	22.2*	-10.9%
COc1ccc(OC)c(C(=O)COC(=O)c2cccnc2Cl)c1	7.7%	18.3	-5.9%	-14.2%	9.9	0.5%
O=C(Nc1ccc(Cl)cc1)N1CCOCC1	-2.4%	/	8.6%	6.2%	13.7*	-1.0%
COc1ccc(-c2cnc(-c3cccnc3)o2)cc1	/	/	-1.1%	/	/	/
CC(/C=C/c1ccccc1)=N/NC(=O)c1cccc(Br)c1	2.3%	111.3	0.4%	/	19.5*	2.5%
CCOC(=O)c1cccc(NC(=O)C2CCCN(S(=O)(=O)c3ccc4c(c3)oc(=O)n4C)C2)c1 (configuration not stated)	/	/	/	3.1%	/	-10.4%
CC(=O)N1c2ccc(S(=O)(=O)NCCC(=O)Nc3ccc(OC(F)(F)F)cc3)cc2CC1C (configuration not stated)	3.9%	-4.2	-9.9%	7.1%	12.3	?
O=C(O)c1ccc(-n2c(/C=C\c3ccc(O)cc3)nc3ccccc3c2=O)cc1	/	/	/	-8.3%	/	3.1%
O=C(Nc1ccc(NC(=O)c2cccs2)cc1)c1ccccc1	-0.6%	45.9*	-3.4%	0.3%	23.9*	-2.5%
N#C/C(=C\c1c[nH]c2ccccc12)C(=O)NC1CCCC1	9.5%	41.9*	-0.5%	1.1%	22.4*	3.3%
Cc1c(C(=O)O)cccc1-c1ccc(/C=N/Nc2ccc(Br)cc2)o1	7.7%	139.6*	-14.0%	?	106.1*	-13.1%
COc1cc(C)ccc1OCc1cc(C(=O)NCCN2CCCC(O)C2)no1 (configuration not stated)	5.7%	5.4	-1.7%	3.7%	-1.9	1.1%
